FBW7 act = FBW7 E3 ligase activators, primary screen, biochemical, AlphaScreen, human; AlphaScreen FBW7–phospho-cyclin E peptide binding, activator screen; normalized activity (activation), % at 26.1 µM; hit rate 0.13% among 650,000; AID 1259310, 2017; F-box/WD repeat-containing protein 7 (Homo sapiens), Q969H0; in the data active = normalized activity above about 1.9%;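 note: purified mutant Fbw7 with reduced substrate affinity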
MITF primary = MITF inhibitors, primary screen, biochemical, AlphaScreen, human | hit rate 0.91% among 650,000 | AlphaScreen MITF homodimerization, bead proximity signal | AID 1259374, 2018 | inhibition, % at 2.6 µM | Microphthalmia-associated transcription factor (Homo sapiens), O75030; in the data active = inhibition above about 50%;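 note: 0% = vehicle wells with protein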
GPR151 activ = activators of human GPR151, primary screen, cell-based, PathHunter beta-arrestin, luminescence; G-protein coupled receptor 151 (Homo sapiens), Q8TDV0; PathHunter beta-arrestin GPR151 cells; activation, % at 11.2 µM; hit rate 1% among 650,000; in the data active = activation above about 4.9%;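 note: 0% = median of compound wells and 100% = cells with positive control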
Target sequence (Q8TDV0 whole entry, looked up): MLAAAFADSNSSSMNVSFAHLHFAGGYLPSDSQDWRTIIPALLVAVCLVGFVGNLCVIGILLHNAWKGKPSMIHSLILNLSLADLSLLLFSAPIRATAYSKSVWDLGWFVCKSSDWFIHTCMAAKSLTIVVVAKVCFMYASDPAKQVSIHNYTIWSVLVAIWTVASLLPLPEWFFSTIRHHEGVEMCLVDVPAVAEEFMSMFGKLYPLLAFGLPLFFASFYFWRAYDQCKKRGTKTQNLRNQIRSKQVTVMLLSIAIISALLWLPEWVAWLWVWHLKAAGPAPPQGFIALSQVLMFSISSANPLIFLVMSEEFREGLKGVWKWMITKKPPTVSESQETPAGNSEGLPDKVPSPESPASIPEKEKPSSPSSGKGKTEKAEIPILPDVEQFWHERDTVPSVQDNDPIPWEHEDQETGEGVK
TEAD-YAP block = TEAD-YAP interaction inhibition, primary screen, TEAD-YAP interaction inhibitor project, luminescence, HEK-TIYL cells. hit rate 1.4% among 640,000. AID 1259422, 2018. inhibition, % at 9.12 µM. TEAD-Gal4/YAP UAS-luciferase luminescence; in the data active = inhibition above about 32%;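 note: 0% = median of test compound wells and 100% = reference inhibitor wells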
GPR151 conf act = GPR151 activators, triplicate retest, confirmation, cell-based, PathHunter beta-arrestin, luminescence | activation, % at 11.2 µM | shares compounds with GPR151 activ | 6,700 tested, under 10 active | GPR151 PathHunter beta-arrestin cells, 90 min; % of EA-reagent control over plate median | AID 1508609, 2020;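 active = mean percent activation across replicates above the confirmation screen cutoff of 4.91%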
GPR119 counter = GPR119 activators in beta-arrestin cells, counter-screen for GPR151 activator project, cell-based, PathHunter beta-arrestin, luminescence, triplicate; shares compounds with GPR151 activ; 90 min; 0 = compound-well median, 100 = enzyme-acceptor control; activation, % at 11.2 µM; hit rate 0.3% among 6,700; AID 1508611, 2020;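 active = mean percent activation in the counterscreen above 29.09%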;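 note: counterscreen on off-target GPR119 to flag nonselective hits from the GPR151 activator screen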
* marks the source's active call; other numbers are inactive results; x = no result shown; ! = not confirmed by another sample. Only some compounds are listed: those with a hit (about 3.4% of all), similar ones and a draw of the others.

SMILES	FBW7 act	MITF primary	GPR151 activ	TEAD-YAP block	GPR151 conf act	GPR119 counter
COc1ccc(N2CCN(Cc3ccc([N+](=O)[O-])s3)CC2)cc1	0	56*	5.1*	4	0	9
COc1cccc(/C=N/NC(=O)c2ccc(-n3c(C)ccc3C)cc2O)c1O	-1	64*	5.4*	-32	-1	-11
CN1CCCC(n2nc(Cc3ccc(Cl)cc3)c3ccccc3c2=O)CC1 (centres undefined)	0	-20	5.4*!	3	2	28
C=CC[C@@H]1CC=C[C@@H](C)N1Cc1c(C(=O)N2C[C@@H](C)O[C@@H](C)C2)nc2ccc(Cl)cn12	0	-6	1	0	x	x
CN(C)/C=C/C=C1\CCc2ccccc2C1=O	0	20	0	-3	x	x
COc1cc(CN2CCCC(C(=O)Nc3ccc4[nH]ncc4c3)C2)cc(OC)c1 (centres undefined)	0	0	0	3	x	x
CN1CCN(c2ccc(NC(=O)COc3ccccc3[N+](=O)[O-])cc2)CC1	0	15	1	6	x	x
COc1ccc2cc(C(=O)Nc3ccccc3C)c(=N)oc2c1	0	11	5.0*	-40	0	-7
Cc1nnsc1C(=O)N(C)c1ccccc1	0	-10	8.2*	-2	0	-3
CN1CCN(C(=S)C(=O)NCc2ccc3c(c2)OCO3)CC1	0	-6	2	5	x	x
CCOC(=O)C1=C(C)NC2=C(C(=O)C(C(=O)OC)C(C)C2)C1c1ccccc1OC(C)C (centres undefined)	0	-4	5.2*!	-9	1	5
N#CC(C#N)C(C#N)(C#N)C1CCCCC1=O (centres undefined)	-1	21	1	12	x	x
COc1ccc(CN2C(=O)NC(=O)/C(=C\c3c(OC)cc(OC)cc3OC)C2=O)cc1	-1	2	0	-1	x	x
Cn1c(SCC(=O)Nc2ccc(F)c(F)c2)nnc1-c1ccccn1	0	3	3	-13	x	x
O=C(Nc1cc2cccc([N+](=O)[O-])c2oc1=O)c1ccccc1F	0	0	0	-10	x	x
CC1(C)C=C(c2ccc(O)cc2)CC(C)(C)N1	0	9	5.6*	3	-1	-2
Cc1ccc(C(=O)NC(C(=O)O)C(C)C)cc1 (centres undefined)	0	9	7.8*	9	0	-3
Nc1nonc1-n1nnc(C(=O)N/N=C/c2ccco2)c1CN1CCc2ccccc21	0	-5	11*	-7	0	2
CCN(CC)C(=O)CN(c1cccc(OC)c1)S(C)(=O)=O	0	-1	12*	2	1	-6
Cc1cccc(C(=O)NCCCN(C)C)c1	0	-2	7.7*	-3	-1	-2
O=C(CNC(=O)c1cc(N2CCOCC2)ccn1)Nc1ccc(F)c(F)c1F	0	11	5.0*	-3	-1	-2
CCOC(=O)N1CCC(NCCNC(=O)c2ccc(Cl)cc2)CC1	0	33	12*	17	0	4
Cc1cc(C)c(NC(=O)/C(C#N)=C\c2ccco2)c(C)c1	0	-16	6.3*	5	-1	-1
CC(=O)c1ccc(NC(=O)/C(Cl)=C/c2ccccc2)cc1	0	12	-1	-1	x	x
CCCSc1nc2c(c(=O)n(C)c(=O)n2C)n1Cc1ccc(F)cc1	0	6	-1	5	x	x
SMILES	FBW7 act	MITF primary	GPR151 activ	TEAD-YAP block	GPR151 conf act	GPR119 counter
CC1(C(=O)Nc2ccncc2)CC1(Cl)Cl (centres undefined)	0	-3	2	9	x	x
Cc1c(C(=O)N(C)C)sc2c1c(=O)n(-c1ccc(Cl)cc1)c(=O)n2CC1OCCO1	0	11	6.0*	4	1	-4
COCCCNCCCCOc1ccc(Cl)c(Cl)c1	0	11	0	-7	x	x
CCOC(=O)C1(CC2CCCCO2)CCN(C(=O)CSc2ncccn2)CC1 (centres undefined)	0	-3	4.9*	4	0	5
Cn1cnc(-c2ccnc(Nc3ccc(N4CCOCC4)cc3)c2)n1	0	2	0	15	x	x
COc1cc(/C=C2N=C(/C=C/c3cccc(Cl)c3Cl)OC/2=O)ccc1OC(C)=O	0	3	0	-2	x	x
CC1CCC(C(C)C)C(OC(=O)CN2C(=O)C3C4c5ccccc5C(c5ccccc54)C3C2=O)C1 (centres undefined)	0	0	-1	19	x	x
Cn1c(=O)n(C)c2cc(/C=N/Nc3nc(-c4ccccc4)cs3)ccc21	0	-4	3	0	x	x
CCC(=O)n1c(=O)oc2ccc(Cl)cc21	0	-11	0	-10	x	x
CC(C)=CCN1CCN(Cc2sccc2C)CC1CCO (centres undefined)	0	0	12*	-14	2	15
CN(Cc1n[nH]c2c1CCCC2)C(=O)C1CC(Cc2ccccc2)=NO1 (centres undefined)	0	-3	-1	-14	x	x
CCc1ccc(OCC(=O)Nc2cc3nn(-c4ccccc4)nc3cc2C)cc1	0	-8	0	-5	x	x
Cc1ccc2c(c1)CN(CC(=O)NCc1cc(-c3ccccc3)n[nH]1)CC(C)O2 (centres undefined)	0	6	5.2*	-2	1	7
N#Cc1cccc(NC(=O)Cc2ccccc2)c1	0	18	7.6*	4	0	-4
c1ccc(CNc2ccnc3c(-c4cc5ccccc5o4)cnn23)nc1	0	12	-1	-70	x	x
COc1ccccc1-c1cc2nc(C)c(CCC(=O)Nc3ccc(C(C)=O)cc3)c(C)n2n1	0	-15	1	20	x	x
CCn1nc(C)c(CNCc2c(C(=O)N3C[C@@H](C)O[C@@H](C)C3)nc3sccn23)c1C	0	-3	0	2	x	x
CCN1CCN(c2nc3c(c(=O)n(C)c(=O)n3C)n2CCSc2ncccn2)CC1	0	-3	8.0*	2	0	4
Cc1csc(Sc2ccc([N+](=O)[O-])cc2C(=O)OC(C)C#N)n1 (centres undefined)	0	4	5.3*	2	0	5
COc1ccc(/C=N/NC(=O)CCC(=O)Nc2ccc(Cl)cc2C)cc1	0	12	5.3*	3	0	-1

Screens from PubChem BioAssay.
